Laboratory results reported in PubChem BioAssay (Tox21).
Where “and” joins values, the source holds several entries; their conditions need not be identical. Equal values may be shown once. Inconclusive results are not listed. A structure can be active in one record and inactive in another. Calls of active or inactive are those of the source. Unless noted, calls come from the whole dose curve; as a rule, active = well fitted curve in the direction sought with a large enough effect in the repeat runs; inconclusive = weak or mixed curves; inactive = no such curve, though single readings can be large; an effect the other way counts as inactive or inconclusive.

Tests used:
[1] = qHTS assay to identify small molecule antagonists of the vitamin D receptor (VDR) signaling pathway - cell viability counter screen (AID 743225); note: nearly all actives have a fitted effect of over 50% in size
Method in brief: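 VDR-UAS-bla HEK 293T cells were plated and incubated 4 h at 37C, then dosed with compound plus 3 nM (final) 1-alpha,25-dihydroxyvitamin D3 for 16 h. After the 2 h beta-lactamase read, viability in the same wells was read as CellTiter-Glo luminescence after 30 min at room temperature.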

[2] = qHTS assay to identify small molecule agonists of the NFkB signaling pathway - cell viability counter screen (AID 1159515; calls by dose curve; note: nearly all actives have a fitted effect of over 55% in size; note: potency is the fitted concentration of half-maximal effect)
Method in brief: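 Cells are seeded (2,000 NFkB-bla ME-180 per well), rested overnight, and dosed with DMSO-dissolved compounds for 5 hr at 37 C. Viability is then read by CellTiter-Glo luminescence after 30 min at room temperature.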

[3] = qHTS assay to identify small molecule agonists of the endoplasmic reticulum stress response signaling pathway (AID 1159516; active = well fitted activation curve with a large enough effect in the signal ratio in the repeat runs, not every such curve was filed as active; the % refers to the signal ratio)
Method in brief: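 Cells are seeded at 1,500 per well and incubated overnight. Compounds in DMSO are added for 5 hr at 37 C, then beta-lactamase FRET substrate for 2 hr at room temperature, and fluorescence at 460 and 530 nm is measured.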

[4] = qHTS assay to identify small molecule agonists of the endoplasmic reticulum stress response signaling pathway - cell viability counter screen (AID 1159517; calls by dose curve; note: nearly all actives have a fitted effect of over 50% in size; note: potency is the fitted concentration of half-maximal effect)
Method in brief: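 ESRE-bla HeLa cells (1,500/well) were plated overnight at 37 C and exposed to compounds for 5 hr. After the 2 hr beta-lactamase substrate read, CellTiter-Glo went into the same wells, and luminescence was read after 30 min at room temperature.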

[5] = qHTS assay to identify small molecule antagonists of the retinoid-related orphan receptor gamma (ROR-gamma) signaling pathway - cell viability counter screen (AID 1159520); note: nearly all actives have a fitted effect of over 50% in size
Method in brief: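 Cytotoxicity was read from cellular ATP (CellTiter-Glo luminescence) after 16 hr at 37 C with 1 uM doxycycline induction. The inducer was added 2 hr after compound transfer to Tet-on ROR gamma CHO cells.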

[6] = target: Nuclear receptor ROR-gamma (Homo sapiens) (UniProt P51449); assay: qHTS assay to identify small molecule antagonists of the retinoid-related orphan receptor gamma (ROR-gamma) signaling pathway (AID 1159521; note: nearly all actives have a fitted effect of over 50% in size; note: potency is the fitted concentration of half-maximal effect)
Method in brief: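 Tet-on ROR-gamma CHO cells with ROR response element-luciferase reporter; compounds added 2 hr before 1 uM doxycycline induction, then 16 hr at 37 C. Antagonism scored as decreased ONE-Glo luminescence.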

[7] = qHTS assay to identify small molecule agonists of the AP-1 signaling pathway - cell viability counter screen (AID 1159525; calls by dose curve; note: nearly all actives have a fitted effect of over 55% in size)
Method in brief: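 Intracellular ATP by Cell Titer Glo luminescence (30 min, RT) in the same ME-180 AP-1-bla wells after the 5 h compound exposure at 37 °C. Normalised to tetra n-octyl ammonium bromide and DMSO controls.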

[8] = qHTS assay to identify small molecule agonists of the AP-1 signaling pathway (AID 1159526; calls by dose curve; note: potency is the fitted concentration of half-maximal effect)
[9] = target: Retinoic acid receptor RXR-alpha (Homo sapiens) (UniProt P19793); assay: qHTS assay to identify small molecule agonists of the RXR signaling pathway (AID 1159527; calls by dose curve; note: nearly all actives have a fitted effect of over 35% in size; note: potency is the fitted concentration of half-maximal effect)
Chain of Retinoic acid receptor RXR-alpha (Homo sapiens) (P19793 whole entry, looked up): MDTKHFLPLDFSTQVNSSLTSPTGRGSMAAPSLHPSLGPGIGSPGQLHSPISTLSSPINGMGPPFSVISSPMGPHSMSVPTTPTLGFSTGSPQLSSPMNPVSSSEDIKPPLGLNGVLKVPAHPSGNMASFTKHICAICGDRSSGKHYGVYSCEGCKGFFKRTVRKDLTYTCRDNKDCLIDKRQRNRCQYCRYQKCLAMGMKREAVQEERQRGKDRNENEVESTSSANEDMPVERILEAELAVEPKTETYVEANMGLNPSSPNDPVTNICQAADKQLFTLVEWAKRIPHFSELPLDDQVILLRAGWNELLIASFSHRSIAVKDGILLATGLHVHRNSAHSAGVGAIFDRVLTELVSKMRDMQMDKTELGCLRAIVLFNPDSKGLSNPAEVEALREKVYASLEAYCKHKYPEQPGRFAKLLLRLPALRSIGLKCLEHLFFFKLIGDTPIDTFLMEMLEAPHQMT
Method in brief: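 GeneBLAzer RXR-alpha-UAS-bla HEK 293T cells in 2% charcoal-stripped FBS medium were exposed to compounds for 16 hr at 37 C in agonist mode. Beta-lactamase reporter read as 460/530 nm FRET ratio after 2 hr substrate loading.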

[10] = qHTS assay to identify small molecule agonists of the RXR signaling pathway - cell viability counter screen (AID 1159529); note: nearly all actives have a fitted effect of over 50% in size; note: potency is the fitted concentration of half-maximal effect
Method in brief: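 RXR-alpha-UAS-bla HEK 293T cells in medium with 2% charcoal-stripped FBS were pre-incubated 5 hr, then compound-treated 16 hr at 37 C. Viability was read by CellTiter-Glo luminescence in the same wells as the beta-lactamase assay, with tetraoctyl ammonium bromide as positive control.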

[11] = qHTS assay to identify small molecule antagonists of the retinoid acid receptor (RAR) signaling pathway - cell viability counter screen (AID 1159551); note: nearly all actives have a fitted effect of over 35% in size
Method in brief: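 Cells (C3RL4) are plated, incubated overnight, dosed with compound in DMSO, then given retinol at 1 uM final. After 6 h at 37 C, CellTiter-Glo is added and luminescence read following 30 min at room temperature.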

[12] = qHTS assay to identify small molecule agonists of the vitamin D receptor (VDR) signaling pathway - cell viability counter screen (AID 743224); note: nearly all actives have a fitted effect of over 50% in size; note: potency is the fitted concentration of half-maximal effect
Method in brief: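 Cells: VDR-bla, 2,000/well, settled 4 h. Treatment: compounds in DMSO, 16 h, 37C/5% CO2. Readout: CellTiter-Glo luminescence after 30 min RT.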

[13] = qHTS assay to identify small molecule agonists of the retinoic acid receptor (RAR) signaling pathway (AID 1159553)
Method in brief: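 Seed C3RL4 reporter cells at 1,000 per well and incubate overnight at 37 C. Add compounds in DMSO, incubate 6 hr. Add luciferase reagent, wait 30 min at room temperature, read luminescence.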

[14] = qHTS assay to identify small molecule antagonists of the retinoic acid receptor (RAR) signaling pathway (AID 1159552; note: nearly all actives have a fitted effect of over 50% in size; note: potency is the fitted concentration of half-maximal effect)
Method in brief: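 Retinol signaling pathway inhibitors screened in C3RL4 RARE-luciferase reporter cells seeded overnight at 37 C, then compounds added with 1 uM (final) retinol as pathway substrate. After 6 hr at 37 C, luciferase luminescence read after 30 min at room temperature.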

[15] = qHTS assay to identify small molecule antagonists of the estrogen related receptor (ERR) signaling pathway - cell viability counter screen (AID 1224818); note: series mostly up to about 46 µM
Method in brief: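 ERR cells, 2,000/well; 6 h settle at 37 C/5% CO2; compound pin transfer (DMSO); 17.5 h at 37 C; CellTiter-Fluor, 30 min, fluorescence read.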

[16] = qHTS assay to identify small molecule antagonists of the estrogen related receptor (ERR) signaling pathway (AID 1224819)
Method in brief: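 qHTS in ERR cells, 2,000/well, 1536 format. Cpd (DMSO) added after 6 h settle, 18 h 37 C. One-Glo luminescence, 30 min RT.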

[17] = test system: estrogen-related receptor alpha (ERRalpha) with PGC-1alpha coactivator, human; assay: qHTS assay to identify small molecule antagonists of the estrogen related receptor signaling pathway with the pleiotropic PPARgamma coactivator (PGC) (AID 1224821; calls by dose curve)
Method in brief: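 A PGC/ERR cell line supplied by NTP is seeded, allowed 6 h at 37 C, and treated with test compounds in DMSO for 18 h. Signal is then measured as luciferase luminescence using One-Glo.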

[18] = qHTS assay to identify small molecule antagonists of the estrogen related receptor signaling pathway with the pleiotropic PPARgamma coactivator (PGC) cell viability counter screen (AID 1224822;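 note: series mostly up to about 46 µM; viability read after 17.5 h compound exposure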)
Method in brief: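 Multiplexed viability counter screen run in PGC/ERR cells treated with compounds for 17.5 h at 37 C; live-cell protease signal measured by CellTiter-Fluor fluorescence.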

[19] = qHTS assay to identify small molecule agonists of the estrogen related receptor signaling pathway with the pleiotropic PPARgamma coactivator (PGC) (AID 1224823)
Method in brief: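 Compounds dissolved in DMSO are added by pin tool to PGC/ERR cells that have settled for 6 h, and incubation continues 18 h at 37 C. Reporter output is measured as One-Glo luminescence.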

Measured: Potency

CCCC1CCCCN1 (centres undefined)
not listed: [12] | [13] | [14] | [15] | [16] | [17] | [18] | [19]
inactive: all other assays above

O=C(O)C(F)(F)C(F)(F)C(F)(F)C(F)(F)C(F)(F)C(F)(F)C(F)(F)C(F)(F)F
inactive: [12] | [2] | [3] | [4] | [5] | [6] | [7] | [8] | [11] | [13]
active: [9] 21.9 µM

COC1CC(=C(c2cccs2)c2cccs2)C[N+](C)(C)C1 (centres undefined)
not listed: [10] | [14] | [15] | [16] | [17] | [18] | [19]
inactive: all other assays above

CN1CC[C@]23c4c5ccc(O)c4O[C@H]2[C@@H](O)C=C[C@H]3[C@H]1C5
not listed: [14] | [15] | [16] | [17] | [18] | [19]
inactive: all other assays above

CCOC(C(=O)OCCN(C)C)(c1ccccc1)c1ccccc1
not listed: [9] | [15] | [16] | [17] | [18] | [19]
inactive: all other assays above

CC(=O)NNc1ccccc1
not listed: [1] | [9] | [12] | [15] | [16] | [17] | [18] | [19]
inactive: all other assays above

C[N+]1(CCF)[C@@H]2CC[C@H]1CC(OC(=O)C(O)(c1ccccc1)c1ccccc1)C2 (some centres undefined)
not listed: [13] | [14] | [15] | [16] | [17] | [18] | [19]
inactive: all other assays above

C[C@]12CC[C@H]3[C@@H](CCC4=CC(=O)CC[C@@H]43)[C@@H]1CC[C@@H]2OC(=O)CCc1ccccc1
not listed: [10] | [15] | [16] | [17] | [18] | [19]
inactive: all other assays above

NC(=O)CF
not listed: [13] | [14] | [15] | [16] | [17] | [18] | [19]
inactive: all other assays above

Nc1cc(Cl)cc(C(=O)O)c1Cl
not listed: [9] | [15] | [16] | [17] | [18] | [19]
inactive: all other assays above

CC(Cc1ccccc1)NCc1ccccc1Cl (centres undefined)
inactive: [12] | [2] | [3] | [4] | [5] | [6] | [7] | [9] | [10] | [11]
active: [8] 23.9 µM

COc1cc(CC#N)cc(OC)c1OC
not listed: [13] | [14] | [15] | [16] | [17] | [18] | [19]
inactive: all other assays above

CCC1(CC)C(=O)NC(=O)NC1=O
not listed: [1] | [9] | [15] | [16] | [17] | [18] | [19]
inactive: all other assays above

C[Si](Cn1cncn1)(c1ccc(F)cc1)c1ccc(F)cc1
inactive: [2] | [3] | [4] | [5] | [7] | [8] | [9] | [10] | [11]
active: [12] 12.7 µM | [6] 31.6 µM and 43.3 µM

CC(C)c1ccc(OP(=O)(Oc2ccc(C(C)C)cc2)Oc2ccc(C(C)C)cc2)cc1
inactive: [12] | [3] | [5] | [7] | [8] | [11] | [13]
active: [2] 30.9 µM | [4] 9.77 µM | [6] 27.5 µM and 30.6 µM | [10] 19.6 µM and 19.5 µM | [14] 54.9 µM

C#C[C@]1(O)CC[C@H]2[C@@H]3CCC4=CC(=O)CCC4=C3C=C[C@@]21CC
active: [6] 9.44 µM | [14] 9.44 µM
not listed: [13] | [15] | [16] | [17] | [18] | [19]
inactive: all other assays above

CCOC(=O)C1OC1(C)c1ccccc1 (centres undefined)
13.9 µM (active) and inactive: [9]
not listed: [13] | [14] | [15] | [16] | [17] | [18] | [19]
inactive: all other assays above

CN1CC[C@]23c4c5ccc(O)c4O[C@H]2[C@@H](O)CC[C@H]3[C@H]1C5
not listed: [13] | [15] | [16] | [17] | [18] | [19]
inactive: all other assays above

CC(C)C1(C)N=C(c2ncccc2C(=O)O)NC1=O (centres undefined)
active: [9] 43.5 µM
not listed: [13] | [14] | [15] | [16] | [17] | [18] | [19]
inactive: all other assays above

CCC1(C2=NCCN2)Cc2ccccc2O1 (centres undefined)
not listed: [13] | [14]
inactive: all other assays above

O=C(NCNC(=O)NC1C(=O)NC(=O)N1CO)NC1C(=O)NC(=O)N1CO (centres undefined)
not listed: [5] | [15] | [16] | [17] | [18] | [19]
inactive: all other assays above
